Screening data deposited in PubChem BioAssay by Johns Hopkins Ion Channel Center.
KCNQ2 pot – potentiators of rat KCNQ2 potassium channel | 310,000 tested, 0.54% active | CHO-K1 KCNQ2, FluxOR thallium flux fluorescence; active compounds read high | B-score at 10 µM | Potassium voltage-gated channel subfamily KQT member 2 (Rattus norvegicus), O88943;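 active = fluorescence ratio B-score at least 3 SD of library B-scores, with initial fluorescence B-score within 3 of them, cut at about 5.3 in these data; same plate scores as AID 2156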;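 note: B-score of peak minus minimum over baseline fluorescence ratio after K+ and Tl+ stimulus; positive B-score means potentiation of KCNQ2 with more thallium influx and brighter signal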
Target sequence (O88943 whole entry, looked up): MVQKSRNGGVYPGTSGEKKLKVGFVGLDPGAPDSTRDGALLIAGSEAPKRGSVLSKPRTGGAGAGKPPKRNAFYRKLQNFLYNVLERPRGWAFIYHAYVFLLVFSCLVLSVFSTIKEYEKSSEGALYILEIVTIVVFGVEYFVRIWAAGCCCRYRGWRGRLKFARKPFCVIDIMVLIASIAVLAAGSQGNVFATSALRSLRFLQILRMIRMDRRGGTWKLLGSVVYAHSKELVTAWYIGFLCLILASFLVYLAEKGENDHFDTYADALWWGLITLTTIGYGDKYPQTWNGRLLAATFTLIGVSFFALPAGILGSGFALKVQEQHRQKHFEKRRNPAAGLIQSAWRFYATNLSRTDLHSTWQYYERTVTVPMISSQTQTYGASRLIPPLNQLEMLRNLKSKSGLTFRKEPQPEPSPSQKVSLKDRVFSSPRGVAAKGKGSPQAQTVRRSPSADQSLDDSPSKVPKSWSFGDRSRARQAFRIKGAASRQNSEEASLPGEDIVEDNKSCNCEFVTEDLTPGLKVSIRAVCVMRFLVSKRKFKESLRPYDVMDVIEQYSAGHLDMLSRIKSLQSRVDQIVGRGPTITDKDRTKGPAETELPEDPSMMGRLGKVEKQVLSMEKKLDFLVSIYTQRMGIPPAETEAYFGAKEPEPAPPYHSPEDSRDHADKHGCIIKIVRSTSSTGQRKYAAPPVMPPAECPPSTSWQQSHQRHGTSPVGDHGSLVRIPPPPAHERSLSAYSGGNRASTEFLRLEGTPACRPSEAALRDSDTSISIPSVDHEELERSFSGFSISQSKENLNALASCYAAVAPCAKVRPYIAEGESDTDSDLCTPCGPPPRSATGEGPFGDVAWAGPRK
KCNQ2 inh – rat KCNQ2 potassium channel inhibitors, primary screen, cell-based, CHO-K1, FluxOR thallium flux, B-score; 20 min; active compounds read low; Potassium voltage-gated channel subfamily KQT member 2 (Rattus norvegicus), O88943; B-score at 10 µM; AID 2156, 2009; 310,000 tested, 1.1% active;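 active = fluorescence ratio B-score at most minus 3 library SDs, with starting brightness B-score within 2 library SDs, cut at about -5.5 in these data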
KCNQ2 inh conf – rat KCNQ2 potassium channel inhibitors, confirmation, cell-based, thallium flux | activity change, negative = inhibition, % at 10 µM | shares compounds with KCNQ2 inh | KCNQ2-expressing cells, inhibition; active compounds read low | 1,000 tested, 57% active
KCNQ1 spec – human KCNQ1 channel inhibition, counter-screen for KCNQ2 inhibitor project, cell-based, FluxOR thallium flux; shares compounds with KCNQ2 inh; KCNQ1-expressing cells, FluxOR thallium flux fluorescence; active compounds read low; activity change, negative = inhibition, % at 10 µM; 1,000 tested, 15% active;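 active = activity change at least 3 SD of negative controls below their mean in both duplicate wells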;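 note: CHO cells stably transfected with KCNQ1 and depolarized by potassium stimulus; peak minus minimum fluorescence over baseline after thallium addition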
CHO parental ctr – thallium flux change in parental CHO cells, counter-screen for KCNQ2 inhibitor project; shares compounds with KCNQ2 inh; active compounds read low; activity change, % at 10 µM; 1,000 tested, 14% active; AID 493029, 2011
KCNQ2 inh confirm – rat KCNQ2 channel inhibitors, confirmation, cell-based, automated patch clamp, single concentration; shares compounds with KCNQ2 inh; KCNQ2-expressing cells, automated patch clamp current; calls only at 10 µM; 550 tested, 49% active; AID 588531, 2011
Kir21 confirm – mouse Kir2.1 channel blockers, retest, confirmation, cell-based, FluxOR thallium flux, duplicate; shares compounds with KCNQ2 pot; Kir2.1-expressing cells, FluxOR thallium flux fluorescence; active compounds read low; Tl flux remaining, % of negative control (active compounds read low), % at 10 µM; 2,300 tested, 41% active; AID 2032, 2009;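 active = Primary-screen hit whose thallium flux fell at least 3 control SD below untreated wells in both duplicates, with normal baseline fluorescence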
HEK293 Tl flux – alters thallium flux in parental HEK293 cells, Kir2.1 counter-screen | FluxOR signal as % of negative control (100 = no effect), % at 10 µM | FluxOR thallium flux fluorescence; 0% = unstimulated blank wells | shares compounds with KCNQ2 pot | 2,300 tested, 19% active | AID 2105;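 active = dye signal at least 3 control SD above or below untreated wells in both duplicates, raw fluorescence within 3, either direction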;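 note: percent is based on the flux ratio of peak minus minimum fluorescence over baseline F0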
CHO-K1 ctr – nonspecific thallium flux increase in parental CHO-K1, confirmation, counter-screen for KCNQ2 potentiator project, cell-based, FluxOR thallium flux, duplicate | 1,200 tested, 43% active | parental CHO-K1 cells, FluxOR thallium flux fluorescence; zero = vehicle mean+3SD, 100% = vehicle-minus-blank window | shares compounds with KCNQ2 pot | activity increase over 3SD of controls, % at 10 µM;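 active = signal rise of at least 3 SD above the untreated control mean, in both duplicate wells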;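 note: counter screen of KCNQ2 potentiator hits so any rise reflects channel-independent effects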
KCNQ1 sel pot – human KCNQ1 channel potentiation off-target, confirmation, selectivity assay for KCNQ2 potentiator project, cell-based, CHO, FluxOR thallium flux. CHO KCNQ1 stable, FluxOR thallium flux fluorescence; beyond 3SD, as % of vehicle-control signal. shares compounds with KCNQ2 pot. activation over 3SD threshold, % at 10 µM. 1,200 tested, 28% active. AID 2283, 2010;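 active = fluorescence ratio rise of at least 3 SD of vehicle wells above their mean, in both replicate wells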
KCNQ2 pot conf – rat KCNQ2 channel potentiators, confirmation, cell-based, CHO, FluxOR thallium flux, duplicate; shares compounds with KCNQ2 pot; CHO-KCNQ2 cells, FluxOR thallium flux fluorescence; potentiation, less the hit threshold, % at 10 µM; 1,200 tested, 68% active; AID 2287, 2010;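 active = fluorescence ratio rising 3 SD or more over the vehicle control mean in both replicates, plus primary screen hit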;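 note: peak minus minimum thallium fluorescence divided by baseline after K/Tl stimulus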
Kir21 spec – mouse Kir2.1 channel activation off-target, confirmation, selectivity assay for KCNQ2 potentiator project, cell-based, HEK293, FluxOR thallium flux. HEK293 Kir2.1, FluxOR thallium flux fluorescence. activity over 3SD threshold, % at 10 µM. AID 2345, 2010. 1,200 tested, 2% active. shares compounds with KCNQ2 pot;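 active = fluorescence ratio rise of at least 3 SD above the vehicle-control mean, seen in both replicates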
KCNQ2 W236L pot – potentiators of retigabine-insensitive KCNQ2 W236L, mechanism study for KCNQ2 potentiator project, cell-based, rat KCNQ2 W236L, CHO, automated patch clamp. shares compounds with KCNQ2 pot. automated patch clamp current. current increase over 3SD of negative controls (%), active compounds read high, % at 25 µM. 940 tested, 10% active. AID 2558, 2010;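 active = current increase at least 3 SD of the untreated controls above them in both duplicate recordings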
Large screens that a line does not name were inactive (follow-up assays come after a bar, where shown); ! = not confirmed by another sample. Sampled rows, rich in hits. Any-hit rate of the full collection: about 1.6%. Unless noted, the rule behind the calls is not given here.

COC(=O)c1ccc(C(=O)OC)c(NC(=O)COC(=O)C2CCCCC2)c1	none
Cc1cc(C(=O)OC(C)C(=O)N2CCc3ccccc32)ccc1[N+](=O)[O-] (centres undefined)	none
CC[C@@H](C)[C@H](CNC)NC[C@@H](Cc1cccc2ccccc12)NCCc1cccc(C(F)(F)F)c1	KCNQ2 inh -8.48 | KCNQ2 inh conf -29.0% | KCNQ1 spec inactive | CHO parental ctr inactive | KCNQ2 inh confirm inactive | Kir21 confirm 22.0% | HEK293 Tl flux inactive
CC(=O)C1=C(c2ccccc2)NC(=O)NC1c1ccccc1 (centres undefined)	none
Cc1ccc(NC(=O)CN(C)C(=O)c2ccc(Cl)nc2)cc1	none (no result: KCNQ2 pot)
Cc1ccccc1OCc1n(CC(=O)OC2CC(C)CCC2C(C)C)c2ccccc2[n+]1C (centres undefined)	KCNQ2 inh -10.9 | KCNQ2 inh conf -39.5%! | KCNQ1 spec inactive | CHO parental ctr inactive | KCNQ2 inh confirm active | Kir21 confirm 14.0% | HEK293 Tl flux inactive
CCOC(=O)c1c(-c2ccc(OC)cc2)csc1NC(=O)CSc1ccccc1	none (no result: KCNQ2 pot)
CN(C(=O)CSc1nnc(-c2ccccc2)o1)c1c(N)n(Cc2ccccc2)c(=O)[nH]c1=O	none (no result: KCNQ2 pot)
O=C(CC12CC3CC(CC(C3)C1)C2)Nc1c(F)cccc1F	KCNQ2 pot 9.96 | Kir21 confirm inactive | HEK293 Tl flux inactive | CHO-K1 ctr inactive | KCNQ1 sel pot inactive | KCNQ2 pot conf 33.1 | Kir21 spec inactive | KCNQ2 W236L pot inactive
CCc1ccc(C(O)(CNCc2ccccc2)c2ccccc2)cc1 (centres undefined)	KCNQ2 inh -6.91 | KCNQ2 inh conf -32.0% | KCNQ1 spec -35.5% | CHO parental ctr -28.5% | KCNQ2 inh confirm inactive | Kir21 confirm 69.0% | HEK293 Tl flux inactive
CCc1ccc(C(=O)OCC(=O)N(CCOC)c2c(N)n(Cc3ccccc3)c(=O)[nH]c2=O)cc1	none
COc1cc(CNC(C)c2ccccc2)cc(Cl)c1OCC(=O)Nc1ccccc1 (centres undefined)	none (no result: KCNQ2 pot) | Kir21 confirm 60% | HEK293 Tl flux inactive
Cc1ccc(CN2CCC(C(=O)Nc3cccc(-c4cccc(F)c4)c3)CC2)o1	none (no result: KCNQ2 pot)
C=CCN1CCN(C(=O)c2cc3c(s2)CCC(CC)C3)CC1 (centres undefined)	none (no result: KCNQ2 pot)
Cc1cccc(CC(=O)NC2CCCCCC2)c1	KCNQ2 pot 6.71 | Kir21 confirm inactive | HEK293 Tl flux inactive | CHO-K1 ctr inactive | KCNQ1 sel pot inactive | KCNQ2 pot conf 11.0 | Kir21 spec inactive | KCNQ2 W236L pot inactive
O=C(/C=C/c1ccc(Cl)cc1)c1cccnc1	KCNQ2 inh -7.58 | KCNQ2 inh conf -28.0% | KCNQ1 spec inactive | CHO parental ctr inactive | KCNQ2 inh confirm inactive | Kir21 confirm 67.5% | HEK293 Tl flux inactive
Cc1sc2nc(C(C)C)nc(SCC(=O)NCc3ccco3)c2c1C	none | Kir21 confirm inactive | HEK293 Tl flux 218.0%
O=C(CSc1nncs1)N1c2ccccc2Sc2ccccc21	none
CC12CCC(C(=Nc3ccc(N=C4C(=O)C5(C)CCC4C5(C)C)cc3)C1=O)C2(C)C	none (no result: KCNQ2 pot)
CCOc1cc(CNCCSc2nnnn2C)cc(Br)c1OCc1ccccc1F	none
COc1cc(NC(=O)CN2CCN(c3ccccn3)CC2)cc(OC)c1OC	none (no result: KCNQ2 pot)
CC(C)C[C@H](NC(=O)[C@@H]1Cc2ccccc2CN1)C(=O)Nc1ccc(C(C)C)cc1	none (no result: KCNQ2 pot)
CCC(C)(C)c1ccc(OCCCC[n+]2cccc(C)c2)c(C(C)(C)CC)c1	KCNQ2 inh -8.45 | KCNQ2 inh conf inactive | KCNQ1 spec inactive | CHO parental ctr inactive | Kir21 confirm 33.0% | HEK293 Tl flux inactive
CC(C)CN(C(=O)COC(=O)CN1C(=O)c2ccccc2C1=O)c1c(N)n(Cc2ccccc2)c(=O)[nH]c1=O	none (no result: KCNQ2 pot)
CCCCCCCCCCOC(=O)Cn1c(COc2ccccc2OC)[n+](C)c2ccccc21	none (no result: KCNQ2 pot) | Kir21 confirm inactive | HEK293 Tl flux inactive
CCOC(=O)C1(Cc2cccc(F)c2)CCN(CC(O)CO)CC1 (centres undefined)	none (no result: KCNQ2 pot)
Cc1cc(Nc2ccc(Cl)cc2)nc(NCc2ccccc2)n1	none (no result: KCNQ2 pot)
O=C(OCc1ccc(Cl)c(Cl)c1)c1ccccn1	none
CCOc1cc(/C=N/N=C(N)N)ccc1OCc1ccc(Cl)cc1	KCNQ2 inh -10.2 | KCNQ2 inh conf inactive | KCNQ1 spec inactive | CHO parental ctr inactive | Kir21 confirm 62.0% | HEK293 Tl flux inactive
